# In PubChem BioAssay:
# Calls of active or inactive are those of the source.
# Assay: HepG2 liver cancer cell viability effects, profiling panel, resazurin fluorescence, 24 h, PK04 Diversity Set (AID 1172); also: test concentration not given here
# Conditions: higher = more signal
row,Structure (SMILES),z-score
1,CC(C)=CCN(C(=O)C#Cc1ccccc1)[C@H](CO)c1ccccc1,-3.85
2,Cc1ccccc1C(O)C1C=CC2C(=O)N(c3ccccc3)C(=O)C2N1Nc1ccccc1F (centres undefined),-0.954
3,C=CC[C@]1(C(=O)NCc2ccccc2)COC(c2ccc(OCCCO)cc2)=N1,-0.137
4,C=C(/C(=C/C[C@@H](OC(C)=O)c1ccccc1OCCO)c1cc(C(=O)OC)ccc1OC)C(C)C,0.862
5,CCCC=C(CCC)[C@@H](NS(=O)(=O)c1ccc(Cl)cc1)c1ccccc1,1.1

# Assay: basal S. cerevisiae growth modulation, no modifier, primary screen, OD600, strain BY4716, 24 h, basal condition (AID 1173)
# Conditions: OD600, 24 h, higher = more signal, called active from +8 up or from −8 down
row,Structure (SMILES),z-score
1,CCCCC(O)C1C=CC2C(=O)N(C)C(=O)C2N1Nc1ccccc1 (centres undefined),0.216 (inactive)
2,O=C1C2C=CC(C(O)c3cccs3)N(Nc3ccccc3)C2C(=O)N1c1ccccc1 (centres undefined),-3.05 (inactive)
3,COC(=O)[C@@]1(Cc2ccccc2)[C@@H]2[C@@H](CC(=O)[C@H]2CC(=O)C(=O)N(C)C)CN1C(=O)c1ccccc1,1.55 (inactive)
4,CC=CC(O)C1C=CC2C(=O)N(C)C(=O)C2N1NC(=O)OC(C)(C)C (centres undefined),0.906 (inactive)
5,CN(C)C(=O)[C@]1(Cc2ccccc2)N=C(c2ccc(OCCCO)cc2)O[C@@H]1c1ccccc1,-1.32 (inactive)
6,C=CCC(OC(C)=O)[C@@H]1[C@@H](N(Cc2cccc3ccccc23)C(=O)c2ccc(-c3ccccc3)cc2)c2cc(OCCCO)ccc2N1C(=O)c1ccc2ccccc2n1 (some centres undefined),0.493 (inactive)
7,C=CCC(OC(C)=O)[C@@H]1[C@@H](N(Cc2ccc(-c3ccccc3)cc2)C(=O)c2ccc(-c3ccccc3)cc2)c2cc(OCCCO)ccc2N1C(=O)c1ccc2ccccc2n1 (some centres undefined),-0.599 (inactive)
8,NC(=O)NCC#Cc1ccc2c(c1)[C@]1(C(=O)N2)[C@H](C(=O)N2CCCCCCC2)[C@H]2C(=O)O[C@H](c3ccccc3)[C@H](c3ccccc3)N2[C@@H]1c1ccc(O)cc1,0.319 (inactive)
9,C=CCC(OC(C)=O)[C@@H]1[C@@H](N(Cc2ccc(-c3cccc(C(F)(F)F)c3)o2)C(=O)Cc2ccc(F)cc2)c2cc(OCCCO)ccc2N1C(=O)c1ccc2ccccc2c1 (some centres undefined),-0.382 (inactive)
10,O=C1C2C=CC(C(O)c3ccc([N+](=O)[O-])cc3)N(Nc3ccccc3)C2C(=O)N1c1ccccc1 (centres undefined),-2.61 (inactive)
11,O=C1c2ccccc2[C@@]2(Cc3ccccc3N(Cc3ccccc3)C2=O)[C@H](c2ccc(CO)cc2)N1Cc1ccccc1,-0.773 (inactive)
12,CCOC(=O)C[C@H]1[C@H](OC(=O)Cc2ccc3c(c2)OCO3)[C@@H](NC(=O)c2ccccc2)c2cc(OCCCO)ccc2N1C(=O)Cc1ccc(OC)cc1,-0.644 (inactive)
13,CCOC(=O)C[C@H]1[C@H](OC(=O)c2ccc(-c3ccccc3)cc2)[C@@H](NC(=O)CC(C)C)c2cc(OCCCO)ccc2N1C(=O)Cc1ccc(OC)cc1,0.605 (inactive)
14,CC(C)CNC(=O)[C@@H]1c2ccccc2C(=O)N(C2Cc3ccccc3C2)[C@H]1c1ccc(CO)cc1,-0.283 (inactive)
15,C=C(COC)C(=O)CC[C@@H](OC(C)=O)c1ccc(OCCO)cc1,-0.997 (inactive)
16,COCCOC(=O)N1C(=O)[C@@]2(c3cc(C#CC4(O)CCCCCC4)ccc31)[C@H](c1ccc(OCCO)cc1)N1[C@H](c3ccccc3)[C@H](c3ccccc3)OC(=O)[C@H]1[C@@H]2C(=O)N1CCCCCCC1,0.973 (inactive)
17,[N-]=[N+]=NCc1ccccc1C[C@]1(C(=O)O)COC(c2ccc(OCCCO)cc2)=N1,0.59 (inactive)
18,N[C@@H](Cc1ccccc1)Cn1cc(C2(O)CCCCC2)nn1,-0.125 (inactive)
19,Cc1ccc(F)cc1S(=O)(=O)N[C@@H]1CCN(Cc2ccc3[nH]ccc3c2)C1,-2.59 (inactive)
20,COCCOC(=O)N1C(=O)[C@@]2(c3cc(C#CC4=CCCCC4)ccc31)[C@H](c1ccccc1OCCO)N1[C@H](c3ccccc3)[C@H](c3ccccc3)OC(=O)[C@H]1[C@@H]2C(N)=O,-0.431 (inactive)
21,CC1(C)OC[C@@]23C=C(Br)[C@@H](C[C@H]12)[C@@]1(CO1)C3=O,-1.2 (inactive)
22,CN1C(=O)C2C=CC(C(O)c3ccc(-c4ccccc4)s3)N(Nc3ccccc3)C2C1=O (centres undefined),-1.02 (inactive)
23,C=C(COC)/C(=C/C[C@H](OC(=O)c1ccncc1)c1ccc(OCCO)cc1)c1cc(C(=O)OC)ccc1OC,0.194 (inactive)
24,COCCn1c(C(=O)N2CCCC2)cc2c1C[C@H]1CN(C(=O)c3ccccc3)[C@@](Cc3ccccc3)(C(=O)OC)[C@@H]21,0.859 (inactive)
